For part of these data: Measured potencies and affinities stand elsewhere. The source made the active and inactive calls.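 Rule for the calls, unless noted: active = compound raising the membrane signal above positive-control mean plus 3 SD in both repeats, and a primary screen hit; inactive = the rest.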
Experiments:
[1] = test system: TRPC4 beta (transient receptor potential cation channel C4), mouse; assay: activators of mouse TRPC4 channel, confirmation, cell-based, Fluo4 calcium, HEK293 TRPC4beta/mu-opioid, duplicates, 10 µM (AID 2426;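 active = fluorescence ratio normalized to control raised more than 50% in primary screen plus both repeat runs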); settings: Fluo4 calcium fluorescence, at 10 µM; active compounds read high
[2] = test system: transient receptor potential cation channel C4 beta (TRPC4), mouse; assay: activators of mouse TRPC4 channel, confirmation, cell-based, second round, Fluo4, HEK293 TRPC4beta/mu-opioid, 1 µM (AID 2461;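 active = primary screen active and over 50% activation in each of two duplicate runs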); settings: Fluo4 calcium fluorescence, at 1 µM; active compounds read high
[3] = test system: TRPC4 (transient receptor potential cation channel C4 beta), mouse; assay: positive allosteric modulators of mouse TRPC4, confirmation, cell-based, second round, Fluo-4, HEK293 TRPC4beta/mu-opioid, 1 µM (AID 2554;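 active = primary screen hit whose fluorescence ratio, in both repeats, exceeds the weak agonist control mean by 3 SD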); settings: DAMGO EC20, Fluo-4 calcium flux, at 1 µM; active compounds read high
[4] = test system: TRPC4 beta (transient receptor potential cation channel C4), mouse; assay: positive allosteric modulators of mouse TRPC4, confirmation, cell-based, Fluo-4, HEK293 TRPC4beta/mu-opioid (AID 2555;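 active = primary screen hit whose calcium fluorescence ratio, in both repeats, exceeds the weak agonist control mean by 3 SD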); settings: DAMGO EC20, Fluo-4 calcium flux, at 10 µM; active compounds read high
[5] = biological target: Short transient receptor potential channel 4 (Mus musculus) (UniProt Q9QUQ5); assay: inhibitors of mouse TRPC4 channel, confirmation, cell-based, Fluo4, HEK293 TRPC4beta/mu-opioid (AID 2636;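 active = calcium signal cut by more than 3 SD below the full-agonist control yet still positive, in both repeats and the earlier primary screen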); settings: DAMGO, Fluo4 calcium flux, at 10 µM; active compounds read high
[6] = biological target: Short transient receptor potential channel 4 (Mus musculus) (UniProt Q9QUQ5); assay: inhibitors of mouse TRPC4 channel, confirmation, cell-based, second round, Fluo4, HEK293 TRPC4beta/mu-opioid, 1 µM (AID 2637;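 active = calcium signal ratio cut to more than 3 SD under the fully stimulated control mean yet still positive, in both repeats and the primary screen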;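 for inhibition: percent of integrated ratio relative to wells lacking test compound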); settings: Fluo4 calcium flux, DAMGO, at 1 µM; active compounds read high
[7] = biological target: Short transient receptor potential channel 4 (Mus musculus) (UniProt Q9QUQ5); assay: mouse TRPC4 channel activators, dose response, cell-based, HEK293 TRPC4/mu-opioid, Fluo-4 calcium (AID 434937;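 active = primary screen activator hit with a dose response curve and TRPC4 channel activation at any tested dose; inactive = no activation, no dose response, or not a primary hit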)
[8] = biological target: Short transient receptor potential channel 4 (Mus musculus) (UniProt Q9QUQ5); assay: TRPC4 positive allosteric modulators, dose response, cell-based, HEK293 TRPC4/mu-opioid, Fluo-4 calcium, EC20 DAMGO (AID 434941;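 active = earlier screen potentiator hit that boosts the TRPC4 ion channel at some dose, with a dose response; inactive = no potentiation, no dose response, or not a prior hit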;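 note: calcium entry triggered by an EC20 dose of DAMGO at the co-expressed mu-opioid receptor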)
[9] = biological target: Short transient receptor potential channel 6 (Mus musculus) (UniProt Q61143); assay: inhibition of mouse TRPC6 channel, confirmation, selectivity assay for TRPC4 inhibitor project, cell-based, HEK293, membrane potential dye, duplicate (AID 434948;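 active = active in primary screen and both duplicates, each dropping signal beyond three positive-control SD with fluorescence still positive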); settings: HEK293 TRPC6, membrane potential dye fluorescence, at 10 µM, stimulated with maximal-effect acetylcholine; active compounds read high
[10] = biological target: Short transient receptor potential channel 6 (Mus musculus) (UniProt Q61143); assay: activation of mouse TRPC6 channel, confirmation, selectivity assay for TRPC4 activator project, cell-based, HEK293, membrane potential dye, duplicate (AID 434950;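 active = membrane potential signal rise above negative control mean plus 3 SD in both duplicates, also active in the earlier TRPC4 screen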); settings: HEK293 TRPC6, membrane potential fluorescence, at 10 µM; active compounds read high
[11] = biological target: Short transient receptor potential channel 6 (Mus musculus) (UniProt Q61143); assay: TRPC6 potentiation by TRPC4 potentiator hits, confirmation, selectivity assay for TRPC4 potentiator project, HEK293 cells, membrane potential dye, duplicate (AID 434952); settings: HEK293 TRPC6, membrane potential dye fluorescence, at 10 µM, maximal acetylcholine added after compound; active compounds read high
[12] = biological target: Short transient receptor potential channel 4 (Mus musculus) (UniProt Q9QUQ5); assay: calcium flux activators in TRPC4/5HT1a cells, counter-screen for TRPC4 activator project, cell-based, second counter screen, HEK293 TRPC4/5HT1a, Fluo-4 (AID 434977;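 active = calcium signal rise above buffer-control mean plus 5 SD in both duplicates, and also a hit in the primary screen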); settings: Fluo-4 calcium flux, at 10 µM; active compounds read high
[13] = calcium flux inhibitors in TRPC4/5HT1a cells, confirmation, counter-screen for TRPC4 inhibitor project, cell-based, second counter screen, HEK293 TRPC4/5HT1a, Fluo-4 (AID 434978;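 active = primary screen active whose calcium signal fell more than 3 SD beyond the full-serotonin control mean in both duplicate plates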); settings: Fluo-4 calcium flux, at 10 µM, serotonin added to trigger calcium flux; active compounds read high
[14] = test system: TRPC4 (mouse), co-expressed with 5HT1a in HEK293; assay: calcium flux potentiators in TRPC4/5HT1a cells, confirmation, counter-screen for TRPC4 potentiator project, cell-based, second counter screen, HEK293 TRPC4/5HT1a, Fluo-4 (AID 434979;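 active = signal rise over 3 SD above mean of control wells given weak agonist, in both repeats and first screen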); settings: Fluo-4 calcium flux, at 10 µM, serotonin added at its EC20 dose; active compounds read high
[15] = calcium flux activation in mu-opioid HEK293 cells, confirmation, counter-screen for TRPC4 activator project, cell-based, HEK293 mu-opioid receptor line (AID 449723;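 active = hit in primary screen, with calcium signal over 5 SD above buffer well mean in both duplicates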;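 note: counter screen cells carry the mu-opioid receptor alone and lack TRPC4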); settings: Fluo-4 calcium fluorescence, at 10 µM; active compounds read high
[16] = calcium flux enhancement in mu-opioid HEK293 cells, confirmation, counter-screen for TRPC4 allosteric potentiator project, cell-based, HEK293 mu-opioid receptor line (AID 449724;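 active = calcium signal rise more than 3 SD above the low-dose agonist control mean, in both duplicate plates and the primary screen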); settings: Fluo-4 calcium flux, at 10 µM, compound added before EC20 DAMGO stimulus; active compounds read high

Measured: inhibition

Short transient receptor potential channel 4 (Mus musculus), sequence (Q9QUQ5 whole entry, looked up): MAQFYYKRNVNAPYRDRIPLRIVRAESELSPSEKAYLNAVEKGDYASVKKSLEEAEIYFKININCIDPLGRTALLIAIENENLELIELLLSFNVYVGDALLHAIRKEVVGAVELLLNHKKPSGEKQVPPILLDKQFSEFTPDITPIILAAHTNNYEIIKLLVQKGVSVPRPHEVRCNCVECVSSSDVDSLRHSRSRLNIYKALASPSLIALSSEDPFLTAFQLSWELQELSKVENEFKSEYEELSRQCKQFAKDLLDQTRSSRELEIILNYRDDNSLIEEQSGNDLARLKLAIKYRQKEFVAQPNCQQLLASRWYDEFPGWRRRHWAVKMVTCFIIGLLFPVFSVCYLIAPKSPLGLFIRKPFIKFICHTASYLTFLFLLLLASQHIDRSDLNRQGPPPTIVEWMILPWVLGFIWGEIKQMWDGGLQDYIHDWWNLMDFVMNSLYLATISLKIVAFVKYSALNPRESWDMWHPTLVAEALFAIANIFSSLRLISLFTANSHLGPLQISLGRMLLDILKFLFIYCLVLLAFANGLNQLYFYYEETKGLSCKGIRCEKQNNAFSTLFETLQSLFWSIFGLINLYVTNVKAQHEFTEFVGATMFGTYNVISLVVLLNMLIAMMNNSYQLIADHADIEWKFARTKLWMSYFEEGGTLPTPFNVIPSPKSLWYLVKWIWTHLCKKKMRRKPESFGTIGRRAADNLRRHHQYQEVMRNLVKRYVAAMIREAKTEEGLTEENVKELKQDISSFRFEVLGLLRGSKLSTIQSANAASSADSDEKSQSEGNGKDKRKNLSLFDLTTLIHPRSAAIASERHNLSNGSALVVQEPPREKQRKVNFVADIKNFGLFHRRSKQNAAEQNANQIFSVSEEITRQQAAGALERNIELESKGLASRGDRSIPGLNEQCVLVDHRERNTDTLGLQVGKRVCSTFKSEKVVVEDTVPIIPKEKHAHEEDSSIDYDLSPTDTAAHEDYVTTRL
Short transient receptor potential channel 6 (Mus musculus), sequence (Q61143 whole entry, looked up): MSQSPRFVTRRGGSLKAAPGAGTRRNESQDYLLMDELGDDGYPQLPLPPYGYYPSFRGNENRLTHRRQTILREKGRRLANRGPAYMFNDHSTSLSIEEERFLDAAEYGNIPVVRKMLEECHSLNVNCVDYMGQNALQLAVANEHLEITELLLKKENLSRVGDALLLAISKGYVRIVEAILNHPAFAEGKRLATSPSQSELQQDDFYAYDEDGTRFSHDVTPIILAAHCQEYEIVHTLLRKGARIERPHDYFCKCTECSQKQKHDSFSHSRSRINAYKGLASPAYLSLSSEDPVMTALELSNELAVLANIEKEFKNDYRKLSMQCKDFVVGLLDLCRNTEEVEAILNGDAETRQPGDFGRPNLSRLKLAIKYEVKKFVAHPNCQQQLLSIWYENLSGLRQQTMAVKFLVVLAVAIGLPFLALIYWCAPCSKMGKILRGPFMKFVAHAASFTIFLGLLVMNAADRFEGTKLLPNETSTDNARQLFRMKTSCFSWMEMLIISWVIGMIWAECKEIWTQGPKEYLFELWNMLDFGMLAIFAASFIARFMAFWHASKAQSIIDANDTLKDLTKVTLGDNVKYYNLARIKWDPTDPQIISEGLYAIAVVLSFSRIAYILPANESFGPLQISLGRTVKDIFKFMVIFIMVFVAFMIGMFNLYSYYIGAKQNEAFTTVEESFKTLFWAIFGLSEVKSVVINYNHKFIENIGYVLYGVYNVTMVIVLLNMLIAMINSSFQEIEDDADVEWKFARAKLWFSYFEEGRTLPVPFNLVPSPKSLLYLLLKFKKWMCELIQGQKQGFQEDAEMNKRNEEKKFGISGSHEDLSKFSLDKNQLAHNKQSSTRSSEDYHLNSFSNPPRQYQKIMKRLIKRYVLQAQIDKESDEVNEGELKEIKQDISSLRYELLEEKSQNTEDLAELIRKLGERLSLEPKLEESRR

FC(F)Oc1ccccc1NC(=S)Nc1cccc(Cl)c1Cl
inactive: [1] | [2] | [3] | [4] | [7] | [8] | [9] | [10] | [11] | [12] | [13] | [14] | [15] | [16]
active: [5] 77% | [6] 45%

CCOc1cc(/C=C2\C(=N)N3N=CSC3=NC2=O)ccc1OS(=O)(=O)c1ccccc1
inactive: [1] | [2] | [3] | [4] | [6] | [7] | [8] | [9] | [10] | [11] | [12] | [14] | [15] | [16]
active: [5] 96% | [13] 16.2%

Oc1ccc(Nc2nc(N3CCCC3)c3ccccc3n2)cc1
active: [5] 95% | [9] 39.5% | [13] 36.8%
inactive: [1] | [2] | [3] | [4] | [6] | [7] | [8] | [10] | [11] | [12] | [14] | [15] | [16]

COc1cccc(Cn2c(Oc3ccccc3)nc3c2c(=O)n(C)c(=O)n3C)c1
active: [5] 81% | [6] 43% | [13] 40.4%
inactive: [1] | [2] | [3] | [4] | [7] | [8] | [9] | [10] | [11] | [12] | [14] | [15] | [16]

OCCNCc1cc(Br)ccc1OCc1ccc(Cl)cc1Cl
active: [5] 49% | [13] 24.9%
inactive: [1] | [2] | [3] | [4] | [6] | [7] | [8] | [9] | [10] | [11] | [12] | [14] | [15] | [16]

CN1CCN(c2nc3c(c(=O)n(C)c(=O)n3C)n2CC(=O)C23CC4CC(CC(C4)C2)C3)CC1
active: [5] 92% | [6] 63% | [13] 17%
inactive: [1] | [2] | [3] | [4] | [7] | [8] | [9] | [10] | [11] | [12] | [14] | [15] | [16]

Cc1[nH]n(C)c(=O)c1C(=O)c1c(-c2c(Cl)cccc2Cl)noc1C
active: [5] 90% | [6] 42% | [13] 27.3%
inactive: [1] | [2] | [3] | [4] | [7] | [8] | [9] | [10] | [11] | [12] | [14] | [15] | [16]

COc1cccc(NC(=O)CCC(=O)N2CC(C)Oc3ccc(C)cc32)c1 (stereo not given)
active: [5] 85% | [13] 42.1%
inactive: [1] | [2] | [3] | [4] | [6] | [7] | [8] | [9] | [10] | [11] | [12] | [14] | [15] | [16]

COc1ccc(CN2CCN(C(=O)c3ccc(F)cc3)CC2)c(OC)c1
inactive: [1] | [2] | [3] | [4] | [7] | [8] | [9] | [10] | [11] | [12] | [14] | [15] | [16]
active: [5] 93% | [6] 57% | [13] 35.3%

CC(OC(=O)CNC(=O)c1ccccc1F)C(=O)Nc1nc(-c2ccccc2)cs1 (stereo not given)
inactive: [1] | [2] | [3] | [4] | [6] | [7] | [8] | [9] | [10] | [11] | [12] | [14] | [15] | [16]
active: [5] 78% | [13] 44.3%

CC(C)C(=O)Nc1ccc(C(=O)Nc2nnc(C(C)(C)C)s2)cc1
inactive: [1] | [2] | [3] | [4] | [6] | [7] | [8] | [9] | [10] | [11] | [12] | [14] | [15] | [16]
active: [5] 57% | [13] 35.1%

CCc1ccc2nc(N=C(N)N)nc(C)c2c1
active: [5] 93%
inactive: [1] | [2] | [3] | [4] | [6] | [7] | [8] | [9] | [10] | [11] | [12] | [13] | [14] | [15] | [16]

Cc1cccc(N(Cc2ccccc2)C(=O)CSC(C)C(=O)Nc2cc(C)on2)c1 (stereo not given)
active: [5] 91% | [13] 31.4%
inactive: [1] | [2] | [3] | [4] | [6] | [7] | [8] | [9] | [10] | [11] | [12] | [14] | [15] | [16]

Cc1cc(Nc2cccc(O)c2)c2ccccc2n1
active: [5] 86% | [9] 55%
inactive: [1] | [2] | [3] | [4] | [6] | [7] | [8] | [10] | [11] | [12] | [13] | [14] | [15] | [16]

COc1ccc(OC)c(Nc2cc(C)nc3ccc(C)cc23)c1
inactive: [1] | [2] | [3] | [4] | [6] | [7] | [8] | [10] | [11] | [12] | [13] | [14] | [15] | [16]
active: [5] 38% | [9] 41%

Source: PubChem BioAssay
